Reference: ChEMBL document CHEMBL3988442, “University of Dundee, Small-Polar-MMV Screening Library” (2021)
Among all 48,000 compounds or so, about 13,000 (27%) showed an effect of 50% or more. The list shows a part of the results.

These compounds were tested on Wolbachia pipientis (assay: Anti-Wolbachia Cell-Based Screen). Conditions: 5 µM.
Type: functional
Parameters: scale not given: in the data most compounds retested in dose-response had high values

SMILES	Percent Effect [%]
CC(C)NC(=O)CNC(C)COc1ccccc1 (stereo unspecified)	2.359
O=C(CCNC(=O)NC1CC1)NCc1ccccc1	4.625
NC(=O)C1CCCN1Cc1ccccc1NC(=O)CC(F)(F)F (stereo unspecified)	-9.794
CC1CCCCN1CCNC(=O)c1ccn(-c2ccc(F)cc2)n1 (stereo unspecified)	4.653
CCS(=O)(=O)N1CCC2(CC(=O)N(c3cncnc3)C2)C1 (stereo unspecified)	-9.187
Cc1ccccc1-n1cc(-c2ccnc(NC(CO)C(C)C)n2)cn1 (stereo unspecified)	-0.3825
CC1c2ncc(COCC3CC3)n2CCN1C.O=C(O)C(F)(F)F (stereo unspecified)	-13.39
CCCN1C[C@H]2CC[C@@H]1CN(C(=O)c1ccc(N(C)CCO)cc1)C2	-0.2946
COc1cc(CO)ccc1OCc1nc(C(C)C)no1	-5.276
Cc1nccnc1N1Cc2cnc(CC(C)C)nc2C1	-0.1537
Cc1ccc(OCc2cccc(C(=O)N(C)CCC#N)c2)cn1	10.32
Cn1cnc2c1CCN(CCCOc1ccc(S(C)(=O)=O)cc1)C2	-0.429
CCOCCCn1c(NC(=O)c2cc(C)on2)nc2ccccc21	95.91
CCn1cc(-c2cc(C(F)F)n3nc(CCC(=O)O)nc3n2)cn1	98.47
FC(F)(F)c1cccc(CN2CCOC[C@H](Oc3cccnc3)C2)c1	-1.353
Cc1nn(C)c(C)c1CNCc1ccc(N2CCOCC2)nc1.Cl	-2.34
Cc1nnc(C(C)N2CCN(Cc3noc(C(C)(C)C)n3)CC2)o1 (stereo unspecified)	6.078
COc1cccc(CNCc2c(C)nc3sc(C)cn23)c1OC	-11.36
O=C(NC1CCN(c2ccccc2Br)C1)c1c[nH]nn1 (stereo unspecified)	111.1
COCC(=O)NCCC(=O)N1CCN(S(=O)(=O)c2ccc(Br)cc2)CC1	15.42
CC(C)(C)Nc1nc(-c2cccnc2)c(-c2ccnc(NCCO)n2)s1	93.88
Cc1ccc(NC(=O)NCC2CCS(=O)(=O)C2)cc1Cl (stereo unspecified)	41.82

SMILES	Percent Effect [%]
Cc1cc(C)c(CNC(=O)N2CCCC2C(N)=O)c(=O)[nH]1 (stereo unspecified)	4.239
Fc1ccc(Nc2ccc(C3CCN(Cc4ncc[nH]4)CC3)nc2)nc1	114.5
CC(C)(C)c1cc(=O)n2c(n1)SCC(C(=O)NCc1ccccn1)C2 (stereo unspecified)	106.1
CSCC(=O)N1CCOC(c2nc(C)n[nH]2)C1 (stereo unspecified)	81.74
Cn1c(C(F)(F)F)nn(CCNC(=O)CSCc2ccccc2)c1=O	0.8754
COc1cc(C(=O)N(C2CC2)C2CC(=O)NC2=O)ccc1C (stereo unspecified)	-10.25
Cc1nc2ccc(CN3CC4(CCOC4)CCC3=O)cc2[nH]1 (stereo unspecified)	9.533
O=S(=O)(C1CC1)N1CCc2ncnc(-c3ccsc3)c2CC1	-15.04
O=C1CCCCN1CCCNCc1cnc(C2CCC2)s1	-10.31
CN1CCCn2c(nc(CNS(=O)(=O)C3CC3)cc2=O)C1.O=C(O)C(F)(F)F	-4.96
c1cc(-c2nnc([C@H]3CCN(C4CCCCC4)C3)o2)ccn1	-11.18
CNC(=O)CN1CCC(NC(=O)C(C)Oc2ccccc2C#N)CC1 (stereo unspecified)	0.1216
CCn1ncnc1CN1CCc2[nH]cnc2C1Cc1ccccc1 (stereo unspecified)	-1.907
COCC(c1cccc(C(F)(F)F)c1)N(C)C(=O)c1cc(C)no1 (stereo unspecified)	-19.18
CC(C)Nc1nc(N2CCCC2)nc2c1CCN(S(C)(=O)=O)CC2.O=C(O)C(F)(F)F.O=C(O)C(F)(F)F	110.6
CC(C)OCCN1CCC(Nc2nccnc2C#N)CC1	120.8
Cc1nc(CCNc2nc(N(C)C)nc3c2CCCC3)cc(=O)[nH]1	13.62
COCC(=O)N1CCC2(COCc3cnc(-c4ccccc4)nc32)C1 (stereo unspecified)	-5.335
Cc1ccc(-c2ncc(C(=O)NCCNc3ncccn3)s2)c(C)c1	-5.367
COc1cnc(C2(O)CCN(C(=O)c3cccnc3)CC2)c(OC)n1	2.765
COC(=O)c1sccc1CN1CCN(C(=O)c2ccc(C)o2)CC1	-11.02
NC(=O)C1CCCN1Cc1cccc(NC(=O)c2ccsc2)c1 (stereo unspecified)	23.54

SMILES	Percent Effect [%]
Cn1nc(CN2CCCC2)c2c1CN(C(=O)c1cccnc1)CC2.O=C(O)C(F)(F)F.O=C(O)C(F)(F)F	-3.711
CS(=O)(=O)N1Cc2ccccc2CC2(CCN(Cc3ccccn3)C2)C1 (stereo unspecified)	113.9
CNC(=O)CN1CCC(CN(C)Cc2ccc(C)cc2C)CC1	95.31
O=C(O)C(F)(F)F.O=C(O)C(F)(F)F.c1cnc(N2CCOCC3(CCCN(CC4CCOCC4)C3)C2)nc1 (stereo unspecified)	-3.791
CCSc1ccc(C(C)NC(=O)CCS(C)(=O)=O)cc1 (stereo unspecified)	-10.2
OCc1ccc(-c2c(-c3ccccc3)ncn2CCN2CCOCC2)o1	6.374
COc1ccc(Br)c(C(=O)NCCNc2ccc(C(F)(F)F)cn2)c1	2.511
CNS(=O)(=O)c1ccc(C(=O)N2CCCCC2c2ccc(C)cc2)o1 (stereo unspecified)	124
CCOC[C@@]12CCC[C@@H]1CN(C(=O)COc1ccccc1OC)C2	101.3
CS(=O)(=O)NC1(CCc2ccc(NC(=O)C3CC3)nc2)CCCCC1	95.32
OC1(CNc2ccc(-c3nc(C4CC4)no3)cn2)CCCCC1	10.35
Cc1nc2ccccc2nc1CN(C)C1CCCN(c2cccnn2)C1 (stereo unspecified)	3.642
CN(C1CCN(c2ccccn2)CC1)S(=O)(=O)c1ccc(F)cc1	18.41
CC(CNC(=O)N1CCSCC1)Cc1cccs1 (stereo unspecified)	19.49
CC(C)OCCOCC(O)CN(C)C(=O)Nc1ccc(F)cc1Cl (stereo unspecified)	-7.203
CSCCC(=O)N1CCN(CC(C)O)CC1 (stereo unspecified)	-18.5
O=C(CN1CCOC(Cn2cncn2)C1)NC(C1CC1)C1CC1 (stereo unspecified)	-5.3
Cc1c(CNC(=O)NCc2cccc(-n3cncn3)c2)cnn1C	-0.3036
COc1ncc(CN2C[C@@H]3C[C@@H](O)CN3C[C@@H]2Cc2ccccc2)cn1	106.8
CC(=O)N1CCN(C(=O)c2snnc2C)[C@H]2CS(=O)(=O)C[C@H]21	-13.7
O=C(O)C1CCCCN1C(=O)c1cccc(C(F)(F)F)c1 (stereo unspecified)	1.382
CCOc1cccc(C(C)NC(=O)N2CCC(C(N)=O)CC2)c1 (stereo unspecified)	-12.9

SMILES	Percent Effect [%]
O=C(NC1CCCN(c2ncccn2)C1)c1cn2ccccc2n1 (stereo unspecified)	-4.664
CCCN(C(=O)c1ccc(-n2ccnn2)cc1)c1cccnc1	-3.595
CCOC1CC2(CCN(Cc3cnn(C)c3)CC2)c2ccc(C)cc21 (stereo unspecified)	-1.962
CCN(Cc1cc(Cl)ccc1OC)Cc1ncnn1CC	0.2011
Cc1nc2cc(=O)[nH]n2c(C)c1CC(=O)Nc1cnn(C(C)(C)C)c1	-8.028
CCCNC(=O)C1CCCN(c2ccc3nncn3n2)C1 (stereo unspecified)	106.8
O=C(c1cccc(NCCO)c1)N1CCOCC1	0.9463
O=C(NCc1cccnc1-n1cncn1)c1cc(Cl)ccn1	106.2
COc1ccccc1OCC(=O)n1ncc(C#N)c1N	-0.431
Cc1nn(CC(=O)Nc2ccc(F)cc2)c(N)c1C#N	-10.06
Cc1cc(C)n(C2CCCN(C(=O)CCNc3ncccn3)C2)n1 (stereo unspecified)	114.6
CC(C)N1[C@H](CN2CCCC2)C[C@@H]2CN(C(=O)c3ccoc3)CC[C@@H]21.O=C(O)C(F)(F)F.O=C(O)C(F)(F)F	-8.643
O=c1[nH]c2cc(S(=O)(=O)N3CCC(c4ccsc4)CC3)ccc2o1	12.73
CCCc1nc(CN(CC)C(=O)c2ccc3[nH]cnc3c2)no1	-17.17
Cc1nc(C)c(CCNC(Cc2ccncc2)C(F)(F)F)s1 (stereo unspecified)	2.095
Cc1nn(C)cc1CN1CCCCCC1c1ccccc1Cl (stereo unspecified)	134.4
O[C@@]1(Cn2cnc(Cl)c2Cl)CCCN2CCCC[C@@H]21	101.1
CCOC(=O)[C@]12CCCN(Cc3nccs3)C[C@H]1CN(C(C)C)C2.O=C(O)C(F)(F)F.O=C(O)C(F)(F)F	-10.51
CCC(=O)NC(Cc1cc(N(C)C)nc(C2CC2)n1)c1ccccc1 (stereo unspecified)	105
NC(=O)C1CN(C(=O)Nc2ccccc2Oc2ccccc2Cl)CCO1 (stereo unspecified)	94.62
CC(C)N(C(=O)N1CCn2cncc2C1)C(C)C	10.83
COCC(=O)N1CCC2(CC1)CC(CC(=O)NC1CC1)c1ccccc12 (stereo unspecified)	-16.01

SMILES	Percent Effect [%]
COc1ccc(-n2nc(C(C)C)nc2COC(C)C)cc1	-17.3
Cc1cc(NC(=O)C(C)N2CCCN(c3nccs3)CC2)on1 (stereo unspecified)	-9.765
CCn1cc2c(n1)CN(S(=O)(=O)c1ccc(C)cc1)CC2COC (stereo unspecified)	-1.212
CC(CN1CCOCC1)NCC1CCN(c2cnn(C)c(=O)c2)CC1 (stereo unspecified)	-0.8467
Cc1c(C)n(CC(O)CN2CCN(CCO)CC2)c2c(Cl)cccc12.Cl (stereo unspecified)	3.197
Cn1ccc(C(=O)N2CCN(c3ncccn3)CC2)cc1=O	-7.771
CN1Cc2ccccc2N(CC(O)C(F)(F)F)CCC1=O (stereo unspecified)	95.04
CCCS(=O)(=O)N1CCOC2(CCCN(c3ccc(C)nn3)C2)C1 (stereo unspecified)	6.152
O=C(c1cccs1)N1CCC(O)(CN2CCc3ccccc3C2)C1 (stereo unspecified)	-8.795
O=C(NCCNc1cnccn1)N1CCc2ccccc2C1	3.9
Cc1ccsc1CCNC(=O)CCC1CCCCN1C (stereo unspecified)	3.946
CS(=O)(=O)NCc1noc2c1CN(C(=O)C1CC1)CC2	103.2
Cc1cc(C)n(C2CCN(C(=O)c3cn4ccsc4n3)C2)n1 (stereo unspecified)	-17.41
c1cnc2nc(N3CCCC3c3nnc4n3CCCCC4)ccc2n1 (stereo unspecified)	123.3
Cc1nc(-c2cnn(C)c2)sc1C(=O)NCc1ccc(C)n1C	-0.2397
O=C(Cc1ccccc1F)N1CCC[C@@H]1Cn1c(=O)oc2ccccc21	111.4
CCn1nnc2c1C(COCCN(C)C)CN(S(=O)(=O)CC)C2.O=C(O)C(F)(F)F (stereo unspecified)	-14.6
CC(C)OCc1ccccc1CNC(=O)C(C)(C)C	99.75
